Measured values reported in the supplement of paper PMC6555819.

Assays:
Experiment in all cases: PBM binding z-score (relative to random genomic background probes); higher = stronger binding; sequences stand for … in GC…GCGATTGACAGCGTAGAATGAAGG
[1] = system: FXR:RXRa (NR concentration 270 nM, RXRa partner concentration 90 nM)
Procedure, shortened: (§1)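 Custom Agilent 4×180K protein-binding microarrays carried double-stranded probes, each with a 34-nt variable region. These regions held direct-repeat seeds, single-nucleotide variants, half-site ablations and random human genomic background sequences. Ligand-free nuclear receptor dimers were incubated on the arrays for 1 h, antibodies against each partner (one per run) detected binding, and scanned fluorescence was regression-normalized. Binding z-scores take the random background probes as reference.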

[2] = system: LXRa:RXRa (NR concentration 270 nM, RXRa partner concentration 90 nM)
Procedure, shortened: as §1

[3] = system: LXRa homodimer (NR concentration 270 nM)
Procedure, shortened: as §1

[4] = system: LXRb:RXRa (NR concentration 270 nM, RXRa partner concentration 90 nM)
Procedure, shortened: as §1

[5] = system: LXRb homodimer (NR concentration 270 nM)
Procedure, shortened: as §1

[6] = system: PPARa:RXRa (NR concentration 270 nM, RXRa partner concentration 90 nM)
Procedure, shortened: as §1

[7] = system: PPARg:RXRa (NR concentration 180 nM, RXRa partner concentration 90 nM)
Procedure, shortened: as §1

[8] = system: PPARg:RXRa 270nM:90nM, anti-RXR (NR concentration 270 nM, RXRa partner concentration 90 nM)
Procedure, shortened: as §1

[9] = system: PPARg:RXRa 30nM:10nM, anti-RXR (NR concentration 30 nM, RXRa partner concentration 10 nM)
Procedure, shortened: as §1

[10] = system: PPARg:RXRa 90nM:30nM, anti-RXR (NR concentration 90 nM, RXRa partner concentration 30 nM)
Procedure, shortened: as §1

[11] = system: PPARg:RXRa DBDmut IVT, anti-RXR (DBD mutation: RXRa K156A/R161A, NR concentration 270 nM, RXRa partner concentration 90 nM)
Procedure, shortened: as §1

[12] = system: PPARg:RXRa IVT, anti-PPARg (NR concentration 270 nM, RXRa partner concentration 90 nM)
Procedure, shortened: as §1

[13] = system: PPARg DBDmut:RXRa IVT, anti-PPARg (DBD mutation: PPARg1 K132A/R137A, NR concentration 270 nM, RXRa partner concentration 90 nM)
Procedure, shortened: as §1

[14] = system: PPARg DBDmut IVT, anti-PPARg (DBD mutation: PPARg1 K132A/R137A, NR concentration 270 nM)
Procedure, shortened: as §1

[15] = system: PPARg homodimer (NR concentration 180 nM)
Procedure, shortened: as §1

[16] = system: PXR:RXRa (NR concentration 270 nM, RXRa partner concentration 90 nM)
Procedure, shortened: as §1

[17] = system: PXR homodimer (NR concentration 270 nM)
Procedure, shortened: as §1

[18] = system: RARa:RXR (NR concentration 270 nM, RXRa partner concentration 90 nM)
Procedure, shortened: as §1

[19] = system: RARa homodimer (NR concentration 270 nM)
Procedure, shortened: as §1

[20] = system: RARb:RXRa (NR concentration 270 nM, RXRa partner concentration 90 nM)
Procedure, shortened: as §1

| Sequence | PBM binding z-score [1] | PBM binding z-score [2] | PBM binding z-score [3] | PBM binding z-score [4] | PBM binding z-score [5] | PBM binding z-score [6] | PBM binding z-score [7] | PBM binding z-score [8] | PBM binding z-score [9] | PBM binding z-score [10] | PBM binding z-score [11] | PBM binding z-score [12] | PBM binding z-score [13] | PBM binding z-score [14] | PBM binding z-score [15] | PBM binding z-score [16] | PBM binding z-score [17] | PBM binding z-score [18] | PBM binding z-score [19] | PBM binding z-score [20] |
| --- | --- | --- | --- | --- | --- | --- | --- | --- | --- | --- | --- | --- | --- | --- | --- | --- | --- | --- | --- | --- |
| CCTTAAGGGTCAAGGTTATAGCACGGGTGGTACG | 7.56 | 5.38 | 1.06 | 4.67 | 0.683 | 5.86 | 5.81 | 5.97 | 2.96 | 4.78 | 2.34 | 3.94 | 0.0433 | 0.353 | 2.23 | 4.37 | 0.453 | 5.62 | 1.31 | 5.4 |
| ATGTCTAGGTAAAGTTCAGTGAAAGATCGATAGA | 1.21 | 1.74 | 1.26 | 1.15 | 0.816 | 2.56 | 3.51 | 4.55 | 2.43 | 4.25 | 1.29 | 2.46 | 1.14 | 1.13 | 1.69 | 2.12 | 1.98 | 1.13 | 1.09 | 2.84 |
| GGAACGAGGGCATTCGAGTTGATAGCGTGGCGAT | 1.41 | 1.5 | -0.572 | -0.00424 | -0.698 | 1.35 | 0.634 | 0.67 | -0.488 | 0.214 | 3.44 | 2.02 | -0.574 | -0.961 | 0.0421 | 3.71 | 1.79 | 0.221 | -0.388 | 1.85 |
| CTCGAAAGGTCGGTTGCGGTGAGTATACGGATAA | 2.08 | 1.5 | 0.16 | 1.38 | 0.241 | 2.17 | 0.168 | 0.893 | 0.195 | 0.654 | 0.303 | 0.901 | 0.157 | 0.202 | 0.797 | 1.4 | -0.173 | 1.62 | -0.203 | 2.92 |
| ACTATTAGTTGAGACGTGGGCAACCGATAGGTTG | -0.344 | -0.403 | -0.444 | -0.738 | 0.00492 | -1.07 | 0.429 | -0.3 | -0.0556 | -0.44 | -0.218 | -0.152 | 0.175 | 0.352 | -0.426 | -0.64 | -0.53 | -0.914 | -0.357 | -0.226 |
| CGAACTAGGTCAAAGGTCAAAGTCGAGCCAACCA | 8.28 | 7.41 | 5.37 | 7.03 | 2.53 | 7.47 | 14.1 | 11.4 | 14.7 | 14 | 8.51 | 9.23 | 5.13 | 3.23 | 6.9 | 7.09 | 2.03 | 8.93 | 3.32 | 5.51 |
| TCATATAGGTAATAGAGGTGAAAGTCGGCATCTA | 1.47 | 1.99 | 0.555 | 1.43 | 0.0572 | 2.96 | 2.3 | 3.61 | 4.55 | 4.02 | 4.53 | 4.06 | 1.5 | 0.929 | 0.919 | 1.12 | 0.895 | 1.92 | 1.02 | 1.27 |
| GCTTGTACATCAAGGTTAAGAAAGACTAAGCTAA | 0.247 | 0.691 | -0.229 | 0.559 | -0.133 | 0.96 | 0.118 | 0.299 | -0.184 | 0.084 | -0.0633 | 0.772 | 0.219 | -0.0385 | 0.116 | 0.266 | -0.152 | 0.856 | 0.262 | 0.882 |
| AGAACGAGGGCACGCTGAGTTGGTAGCAGAGTAG | 0.682 | 0.402 | -0.489 | -0.113 | -0.719 | 1.87 | 1.62 | 1.46 | -0.03 | 0.942 | 4.25 | 3.68 | 0.349 | -0.628 | -0.387 | 0.612 | -0.377 | 0.517 | -1.12 | 2.46 |
